The text below walks through data of PubChem BioAssay (NCI).

Common to all, as to test: NCI-60 one-dose screen, 48 h (100 = growth as untreated, 0 = no growth, -100 = all killed)
The subject of one assay is HCT-15 colon. The settings on record: 10 µM unless noted.
Another assay has as its system HT29 colon. As to conditions: 10 µM unless noted.
For the next assay, the system named is SNB-75 CNS. As to conditions: 10 µM unless noted.
Another assay has as its system SNB-19 CNS. As to conditions: 10 µM unless noted.
Another assay concerns U251 CNS. The settings on record: 10 µM unless noted.
The next assay concerns PC-3 prostate. The settings on record: 10 µM unless noted.
Another assay has as its system SK-MEL-5 melanoma. The settings on record: 10 µM unless noted.
The subject of a further assay is UACC-62 melanoma. As to conditions: 10 µM unless noted.
The subject of a further assay is LOX IMVI melanoma. The settings on record: 10 µM.
A further assay has as its system SK-MEL-2 melanoma. The settings on record: 10 µM unless noted.
A further assay deals with EKVX NSCLC. As to conditions: 10 µM unless noted.
The next assay relates to SN12C renal. The settings on record: 10 µM unless noted.
The subject of the next assay is UO-31 renal. The settings on record: 10 µM unless noted.
Another assay has as its system TK-10 renal. As to conditions: 10 µM unless noted.
For a further assay, the system named is CAKI-1 renal. The settings on record: 10 µM unless noted.
The subject of another assay is A498 renal. The settings on record: 10 µM unless noted.
For another assay, the system named is CCRF-CEM leukemia. As to conditions: 10 µM unless noted.
Another assay has as its system MOLT-4 leukemia. The settings on record: 10 µM unless noted.
A further assay has as its system SK-MEL-28 melanoma. The settings on record: 10 µM unless noted.
The next assay deals with ACHN renal. The settings on record: 10 µM unless noted.

Compounds without any hit were thinned out: in the full panel of roughly 83,000, 20% have a hit.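 Testing used 96-well plates and a 48-hour single-concentration exposure. Example: -40 means 40% of the starting cells died.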 A number with no mark means an inactive call. The source made the active and inactive calls. How the source made its calls: active means growth percent below 10; inactive means the rest.

Take `CCCCCC(=O)OCCC1CCCCC1`: the growth in the assay with HCT-15 colon was 107%; in the assay with HT29 colon, 101%; with SNB-75 CNS, 89.1%; in the assay with SNB-19 CNS it was 112%; with U251 CNS, 96%; in the assay on PC-3 prostate, 98.7%. The growth in the assay on SK-MEL-5 melanoma is 100%; with UACC-62 melanoma, 104%; in the assay with LOX IMVI melanoma it was 98.6%; with SK-MEL-2 melanoma it was 106%; in the assay on EKVX NSCLC, 108%; in the assay with SN12C renal, 97.2%. In addition, the growth in the assay on UO-31 renal was 92.2%; in the assay on TK-10 renal, 99%; with CAKI-1 renal it was 103%; with A498 renal, 79.3%; with CCRF-CEM leukemia, 83.8%; in the assay on MOLT-4 leukemia it was 95.7%.
On to `O=C1C=CC(=O)C2=C1CCCC2`, for which the growth in the assay on HCT-15 colon is 92.4%; in the assay on HT29 colon it was 109%; with SNB-75 CNS, 80.2%; with SNB-19 CNS it was 92.7%; in the assay on U251 CNS it was 95.5%; in the assay on PC-3 prostate, 82.7%. For the same molecule, the growth in the assay on SK-MEL-5 melanoma is 97.5%; in the assay on UACC-62 melanoma it was 85.5%; in the assay with SK-MEL-28 melanoma, 108%; in the assay with SK-MEL-2 melanoma it was 110%; in the assay on EKVX NSCLC it was 69.1%; in the assay on SN12C renal, 98.7%. The growth in the assay on UO-31 renal was 70.9%; in the assay on TK-10 renal it was 132%; with ACHN renal, 90%; with CAKI-1 renal, 79%; with A498 renal, 132%; in the assay with CCRF-CEM leukemia, 18.8%. Further, in the assay with MOLT-4 leukemia, the growth was 31.1%.
As for `COc1ccc(/C=C\C(=O)/C=C/c2ccc(OC)cc2)cc1`, the growth in the assay with HCT-15 colon was -13.7% (active); in the assay with HT29 colon, 49.3%; with SNB-75 CNS, 103%; with SNB-19 CNS, 89.3%; in the assay on U251 CNS, 63.8%; with PC-3 prostate, 62.3%. In addition, the growth in the assay on SK-MEL-5 melanoma is 91.7%; in the assay on UACC-62 melanoma, 70.4%; with SK-MEL-28 melanoma, 106%; in the assay on SK-MEL-2 melanoma, 123%; in the assay on EKVX NSCLC, 93.2%; with SN12C renal, 90.3%. Also, the growth in the assay with UO-31 renal was 69.1%; in the assay on TK-10 renal, 116%; with ACHN renal it was 95.5%; with CAKI-1 renal, 87.5%; in the assay with A498 renal, 174%; with CCRF-CEM leukemia, 37.4%. Besides, the growth in the assay on MOLT-4 leukemia is 68.2%.
On to `COc1ccc(Br)c(C=O)c1`, for which the growth is 26.8% in the assay with HCT-15 colon; 76.3% in the assay with HT29 colon; 54.8% in the assay on SNB-75 CNS; 74.8% in the assay on SNB-19 CNS; 39.1% in the assay on U251 CNS; 71.7% in the assay with PC-3 prostate. Besides, the growth in the assay on SK-MEL-5 melanoma is 81.8%; in the assay on UACC-62 melanoma, 63.8%; in the assay on SK-MEL-28 melanoma, 86%; with SK-MEL-2 melanoma, 104%; in the assay with EKVX NSCLC, 83.2%; in the assay on SN12C renal, 63.9%. For the same molecule, the growth in the assay with UO-31 renal is 54.1%; in the assay with TK-10 renal, 83.7%; in the assay on ACHN renal, 88.9%; in the assay on CAKI-1 renal it was 63.9%; in the assay with A498 renal, 93.4%; in the assay with CCRF-CEM leukemia it was 2.55% (active). The growth in the assay with MOLT-4 leukemia was 18.9%.
On to `COc1ccc(NNS(=O)(=O)O)cc1`, for which the growth with HCT-15 colon is 101%; in the assay with HT29 colon, 99.9%; with SNB-75 CNS it was 83.2%; in the assay with SNB-19 CNS, 98.1%; with U251 CNS, 98%; in the assay on PC-3 prostate, 86.1%. The growth with SK-MEL-5 melanoma is 102%; in the assay with UACC-62 melanoma, 96.7%; with LOX IMVI melanoma, 99.7%; in the assay with SK-MEL-2 melanoma it was 103%; with EKVX NSCLC it was 104%; with SN12C renal, 89.9%. The growth was 90.4% in the assay with UO-31 renal; 103% in the assay with TK-10 renal; 97.4% in the assay with ACHN renal; 98.5% with CAKI-1 renal; 99.2% with CCRF-CEM leukemia; 105% with MOLT-4 leukemia.
For the molecule `CCC(C)c1c(N)n(S(=O)(=O)c2ccc(C)cc2)oc1=O` (stereo not drawn), the growth is 100% in the assay on HCT-15 colon; 93.5% with HT29 colon; 88.9% with SNB-75 CNS; 106% in the assay on SNB-19 CNS; 104% in the assay on U251 CNS; 94.3% in the assay with PC-3 prostate. For the same molecule, the growth in the assay on SK-MEL-5 melanoma is 100%; in the assay with UACC-62 melanoma, 101%; with SK-MEL-28 melanoma, 119%; with SK-MEL-2 melanoma, 107%; with EKVX NSCLC, 121%; in the assay with SN12C renal, 106%. For the same molecule, the growth with UO-31 renal is 89.5%; in the assay with TK-10 renal it was 101%; with ACHN renal, 99.9%; in the assay with CAKI-1 renal it was 96.5%; in the assay on A498 renal, 113%; in the assay on CCRF-CEM leukemia, 112%. Moreover, in the assay on MOLT-4 leukemia, the growth was 109%.
In the case of `Nc1cc2c(cc1Cl)C(=O)c1ccccc1C2=O`, the growth in the assay on HCT-15 colon was 70.6%; with HT29 colon it was 83.8%; in the assay with SNB-75 CNS it was 30.9%; in the assay on SNB-19 CNS, 36.2%; in the assay on U251 CNS, -34.1% (active); with PC-3 prostate it was 72.5%. Moreover, the growth was 91.9% in the assay on SK-MEL-5 melanoma; 73.2% with UACC-62 melanoma; 101% with SK-MEL-28 melanoma; 111% in the assay on SK-MEL-2 melanoma; 42.5% in the assay with EKVX NSCLC; 34% with SN12C renal. The growth in the assay with UO-31 renal is -15% (active); with TK-10 renal, 33.8%; in the assay with ACHN renal, 3.29% (active); in the assay on CAKI-1 renal, 41.5%; in the assay with A498 renal, 103%; with CCRF-CEM leukemia it was 80.5%. Also, in the assay on MOLT-4 leukemia, the growth is 85.8%.
For the molecule `Cc1[nH]nc(C(N)=O)c1[N+](=O)[O-]`, the growth with HCT-15 colon is 95.2%; in the assay on HT29 colon, 108%; with SNB-75 CNS, 99.6%; in the assay with SNB-19 CNS, 93.2%; in the assay on U251 CNS it was 103%; with PC-3 prostate, 100%. Moreover, the growth in the assay on SK-MEL-5 melanoma was 91.2%; in the assay on UACC-62 melanoma, 90.3%; in the assay with LOX IMVI melanoma, 97.2%; in the assay with SK-MEL-2 melanoma, 119%; with SN12C renal, 98.4%; with UO-31 renal, 96.8%. For the same molecule, the growth in the assay on TK-10 renal is 106%; in the assay on ACHN renal, 99.3%; in the assay on CAKI-1 renal, 102%; with A498 renal, 78.4%; with CCRF-CEM leukemia, 105%; in the assay on MOLT-4 leukemia, 109%.
`CCCc1cccc(CCC)c1NC(=O)Nc1cc(Cl)cc(Cl)c1`: the growth in the assay on HCT-15 colon is 113%; in the assay on HT29 colon it was 107%; with SNB-75 CNS it was 108%; in the assay with SNB-19 CNS, 99.5%; in the assay with U251 CNS it was 101%; in the assay with PC-3 prostate, 101%. Moreover, the growth in the assay with SK-MEL-5 melanoma is 94.3%; in the assay on UACC-62 melanoma, 90%; with SK-MEL-28 melanoma, 103%; with SK-MEL-2 melanoma, 106%; in the assay on EKVX NSCLC, 109%; in the assay on SN12C renal, 91%. For the same molecule, the growth was 69.7% in the assay on UO-31 renal; 106% in the assay with TK-10 renal; 101% in the assay on ACHN renal; 83.5% in the assay on CAKI-1 renal; 95.9% in the assay with A498 renal; 91.6% in the assay with CCRF-CEM leukemia. In the assay with MOLT-4 leukemia, the growth is 101%.
